# The supplement of paper PMC10646978
# ± gives the standard deviation.
# Tested on: RAW-Dual (murine macrophage reporter line)
# Test: NF-kB reporter (SEAP) activity fold change vs agonist alone; higher = enhanced NF-kB activity
# Settings: modulator concentration 10 µM; agonist: CpG ODN 1826 0.5 ug/mL
# Procedure, shortened: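 In 384-well plates holding 50 000 RAW-Dual murine macrophage reporter cells per well, compound at 10 μM final was pre-incubated for 1 hour at 37 °C, after which a PRR agonist was added overnight. Supernatant SEAP read with QUANTI-Blue at 620 nm absorbance reported NF-κB, and Lucia luciferase read with QUANTI-Luc luminescence reported IRF. Fold change values come from dividing each reporter signal by the mean of agonist-only control wells on the same plate, averaged over replicate plates with propagated errors.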
row,SMILES,NF-kB reporter
1,Nc1ncnc2c1ncn2C1OC(COP(=O)(O)O)C(O)C1O (stereo not given),1.9 ± 0.51
2,CC1=C(C(=O)OCC(F)(F)C(F)(F)F)C(c2ccccc2)NC(=O)N1 (stereo not given),0.847 ± 0.052
3,O=C(Cn1cc(S(=O)(=O)c2ccc(F)cc2)c2ccccc21)N1CCCCCC1,0.825 ± 0.12
4,Cc1ccc(Nc2cc(N3CCCCC3)c(N)c3c2C(=O)c2ccccc2C3=O)cc1,1.26 ± 0.23
5,COc1cccc(-c2cc(C(=O)N3CCC(Oc4cc(C)n(C)c(=O)c4)CC3)n(C)n2)c1,1.01 ± 0.11
6,O=C(COc1cccc2ccccc12)NCc1ccncc1,0.804 ± 0.069
7,N#Cc1nc(-c2ccc(COc3ccc(Cl)cc3)o2)oc1N1CCCCC1,0.826 ± 0.063
8,Brc1ccc(CN2C3=NCCCN3c3ccccc32)cc1.Cl,0.263 ± 0.023
9,CN1CCN(CCC=C2c3ccccc3Sc3ccc(S(=O)(=O)N(C)C)cc32)CC1,0.935 ± 0.071
10,NC[C@@H]1O[C@H](O[C@@H]2[C@@H](CO)OC(O[C@@H]3[C@@H](O)[C@H](N)C[C@H](N)[C@H]3O[C@H]3O[C@H](CN)[C@@H](O)[C@H](O)[C@H]3N)[C@@H]2O)[C@H](N)[C@@H](O)[C@@H]1O.O=S(=O)(O)O (stereo not given in full),0.993 ± 0.074
11,COc1cc2nc(N3CCN(C(=O)C4COc5ccccc5O4)CC3)nc(N)c2cc1OC (stereo not given) [Prestw-858],0.138 ± 0.011
12,Cc1ncn(CC(=O)N2CC(Oc3cccc(C(F)(F)F)n3)C2)c(=O)c1C,0.986 ± 0.059
13,COc1ccccc1C1C(C(C)=O)=C(O)C(=O)N1CCN(C)C (stereo not given),0.967 ± 0.054
14,O=C(Nc1ccc(Cl)cc1)C(Sc1ccccc1)c1ccccc1 (stereo not given),0.994 ± 0.11
15,CC=CCn1c(=O)c2c(nc3n2CC(C(C)(C)C)=NN3)n(C)c1=O,1.02 ± 0.092
16,CC(C)(C)c1cc(NCc2ccccn2)n2ncc(-c3ccc(Cl)cc3)c2n1,0.256 ± 0.019
17,CCC(=O)CC(O)(c1ccccc1)C(F)(F)F (stereo not given),1.04 ± 0.099
18,CCC1(CC)Cc2ccccc2C(CC(=O)N2CCOCC2)=N1.O=S(=O)(O)O,0.627 ± 0.058
19,NC(=O)c1cccnc1,0.89 ± 0.16
20,Cc1cc(=O)[nH]c(-n2nc(C)c(CCC(=O)N3CCN(C)CC3)c2C)n1,1.16 ± 0.092

row,SMILES,NF-kB reporter
1,COc1cc2nccc(Oc3ccc(NC(=O)Nc4cc(C)on4)c(Cl)c3)c2cc1OC,0.178 ± 0.022
2,Cc1cnc(C(=O)O)c[n+]1[O-],1.09 ± 0.085
3,CCN(CC)CCCC(C)Nc1c2ccc(Cl)cc2nc2ccc(OC)cc12 (stereo not given) [Prestw-318],0.0785 ± 0.011
4,O=C(CCCn1nc(-c2ccc(F)cc2)ccc1=O)Nc1cc(Cl)ccc1Cl,1.01 ± 0.16
5,CC(C)Sc1ccc(CC(=O)N2C3C=CCC2CC3)cc1 (stereo not given),0.963 ± 0.12
6,COc1cc(O)c2c(=O)cc(-c3ccc(O)cc3)oc2c1,1.15 ± 0.098
7,COCCN1C(=O)CN(C2CCN(Cc3cc(OC)cc(OC)c3)CC2)C1=O,0.918 ± 0.047
8,CC1c2cccc(O)c2C(=O)C2=C(O)C3(O)C(=O)C(C(N)=O)=C(O)C(N(C)C)C3C(O)C21.Cl (stereo not given),1.34 ± 0.32
9,CCOc1ccc(-c2ccc(=O)n(CCNS(=O)(=O)CCc3ccccc3)n2)cc1,1.08 ± 0.081
10,Cc1cc(CCNC(=O)c2cc3ccccc3s2)nn1C,1.2 ± 0.12
11,O=C(NCCN1CCOCC1)c1ccc(Cl)cc1,1.37 ± 0.2
12,COc1cc2nc(N(C)CCCNC(=O)C3CCCO3)nc(N)c2cc1OC.Cl (stereo not given),0.585 ± 0.096
13,CCCCCCOc1ccc(N2C(=O)CC(N3CCN(Cc4ccc5c(c4)OCO5)CC3)C2=O)cc1 (stereo not given),0.919 ± 0.073
14,COC(=O)C1=CN(CC2CCCO2)C=C(C(=O)OC)C1c1cccc(F)c1 (stereo not given),0.948 ± 0.21
15,COc1ccc(C2(C#N)CCC(C(=O)O)CC2)cc1OC1CCCC1 (stereo not given),1.37 ± 0.11
16,COc1ccc(N2CC(C(=O)NCc3ccccc3C(F)(F)F)CC2=O)cc1 (stereo not given),1 ± 0.11
17,COc1cccc2c1C(=O)c1c(O)c3c(c(O)c1C2=O)C[C@@](O)(C(=O)CO)C[C@@H]3O[C@H]1C[C@H](N)[C@H](O)[C@H](C)O1.Cl,0.0942 ± 0.012
18,O=c1cc(-c2ccccc2)oc2cc(O)c(O)c(O)c12,1.51 ± 0.5
19,O=C1C(O)=C(c2ccc([N+](=O)[O-])cc2)C(=O)c2ccccc21,0.967 ± 0.065
20,CCCCOc1ccc(CC(=O)NO)cc1,1.69 ± 0.38
